# Measurements from PubChem BioAssay AID1159580 (chemical genetic matrix, 2015).
# Several values for one entry are separate records, joined by “and”; a condition that tells them apart may be missing. Equal values may be shown once. Hit rate of the full screen: of about 5,500 compounds, about 2,000 (36%) were called active. Not shown: some 18% with an inconclusive outcome. The list shows a part of the results. Values without a mark were called inactive. Rule as the data show it: active = normalized growth mostly below about 0.91 (no sharp cut-off); inconclusive = no clear call, values can overlap the other calls; inactive = mostly above about 0.92.
# Experiment: chemical genetic growth profiling, strain panel (AID 1159580);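 also: tested at 20 µM; growth read once vehicle control cultures reached saturation at 30 °C; 1 = growth at the plate median or of vehicle wells; lower values mean less growth of the strain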
# Conditions: S. cerevisiae deletion strains, growth OD
compound,measurement,setting,value
CC(=O)O[C@]1(C)CC[C@@]23CC1C(C)(C)[C@@H]2CC[C@H]3C,normalized growth,"locus YAL013W, strain DEP1, active compounds read low",1
same,normalized growth,"locus YAL021C, strain ccr4, active compounds read low",0.985
same,normalized growth,"locus YAL026C, strain drs2, active compounds read low",0.979
same,normalized growth,"locus YAL030W, strain snc1, active compounds read low",0.98
same,normalized growth,"locus YBL061C, strain skt5, active compounds read low",0.967
same,normalized growth,"locus YBR009C, strain hhf1, active compounds read low",0.968
same,normalized growth,"locus YBR021W, strain FUR4, active compounds read low",0.954
same,normalized growth,"locus YBR023C, strain chs3, active compounds read low",0.961
same,normalized growth,"locus YBR171W, strain sec66, active compounds read low",0.969
same,normalized growth,"locus YBR229C, strain ROT2, active compounds read low",1
same,normalized growth,"locus YBR231C, strain swc5, active compounds read low",0.998
same,normalized growth,"locus YBR279W, strain paf1, active compounds read low",0.979
same,normalized growth,"locus YCL011C, strain gbp2, active compounds read low",0.975
same,normalized growth,"locus YCL016C, strain dcc1, active compounds read low",0.976
same,normalized growth,"locus YCL029C, strain bik1, active compounds read low",1.03
same,normalized growth,"locus YCL061C, strain MRC1, active compounds read low",0.985
same,normalized growth,"locus YCL069W, strain vba3, active compounds read low",0.976
same,normalized growth,"locus YCR088W, strain abp1, active compounds read low",0.978
same,normalized growth,"locus YDL005C, strain med2, active compounds read low",0.967
same,normalized growth,"locus YDL035C, strain GPR1, active compounds read low",0.964
same,normalized growth,"locus YDL040C, strain nat1, active compounds read low",0.972
same,normalized growth,"locus YDL074C, strain BRE1, active compounds read low",0.958
same,normalized growth,"locus YDL101C, strain DUN1, active compounds read low",0.981
same,normalized growth,"locus YDL185W, strain tfp1, active compounds read low",1.02
same,normalized growth,"locus YDL192W, strain arf1, active compounds read low",0.971
same,normalized growth,"locus YDR001C, strain nth1, active compounds read low",0.977
same,normalized growth,"locus YDR069C, strain doa4, active compounds read low",0.974
same,normalized growth,"locus YDR101C, strain arx1, active compounds read low",1.02
same,normalized growth,"locus YDR137W, strain rgp1, active compounds read low",0.944
same,normalized growth,"locus YDR159W, strain sac3, active compounds read low",0.986
same,normalized growth,"locus YDR162C, strain NBP2, active compounds read low",0.905
same,normalized growth,"locus YDR195W, strain ref2",0.995
same,normalized growth,"locus YDR297W, strain sur2, active compounds read low",0.96
same,normalized growth,"locus YDR318W, strain mcm21, active compounds read low",0.972
same,normalized growth,"locus YDR334W, strain swr1, active compounds read low",0.974
same,normalized growth,"locus YDR335W, strain msn5, active compounds read low",0.975
same,normalized growth,"locus YDR388W, active compounds read low",1.01
same,normalized growth,"locus YDR392W, strain spt3, active compounds read low",0.964
same,normalized growth,"locus YDR502C, strain sam2, active compounds read low",0.979
same,normalized growth,"locus YEL003W, strain gim4, active compounds read low",0.977
same,normalized growth,"locus YEL037C, strain rad23, active compounds read low",0.975
same,normalized growth,"locus YEL061C, strain CIN8 (second series), active compounds read low",0.981
same,normalized growth,"locus YEL061C, strain CIN8, active compounds read low",0.996
same,normalized growth,"locus YER015W, strain faa2, active compounds read low",0.974
same,normalized growth,"locus YER016W, strain bim1, active compounds read low",0.966
same,normalized growth,"locus YER110C, active compounds read low",1.02
same,normalized growth,"locus YER111C, strain swi4, active compounds read low",0.967
same,normalized growth,"locus YER155C, strain BEM2 (second series), active compounds read low",0.974
same,normalized growth,"locus YER155C, strain BEM2, active compounds read low",0.95
same,normalized growth,"locus YER167W, strain BCK2, active compounds read low",0.982
same,normalized growth,"locus YFR010W, strain ubp6, active compounds read low",0.994
same,normalized growth,"locus YGL078C, strain dbp3, active compounds read low",1.01
same,normalized growth,"locus YGL086W, strain mad1, active compounds read low",1.02
same,normalized growth,"locus YGL167C, strain pmr1, active compounds read low",0.977
same,normalized growth,"locus YGL173C, strain kem1, active compounds read low",0.975
same,normalized growth,"locus YGL227W, strain vid30, active compounds read low",0.969
same,normalized growth,"locus YGL240W, strain doc1, active compounds read low",1.01
same,normalized growth,"locus YGL248W, strain PDE1, active compounds read low",0.934
same,normalized growth,"locus YGL253W, strain hxk2, active compounds read low",0.981
same,normalized growth,"locus YGR078C, strain PAC10, active compounds read low",0.946
same,normalized growth,"locus YGR135W, strain pre9, active compounds read low",0.985
same,normalized growth,"locus YGR252W, strain gcn5, active compounds read low",0.867
same,normalized growth,"locus YHR013C, strain ard1, active compounds read low",0.959
same,normalized growth,"locus YHR027C, strain rpn1, active compounds read low",0.986
same,normalized growth,"locus YHR030C, strain SLT2, active compounds read low",0.964 and 0.917
same,normalized growth,"locus YHR079C, strain IRE1 (second series), active compounds read low",1.01
same,normalized growth,"locus YHR079C, strain IRE1, active compounds read low",0.951
same,normalized growth,"locus YHR094C, strain hxt1, active compounds read low",1.01
same,normalized growth,"locus YHR129C, strain ARP1, active compounds read low",0.978
same,normalized growth,"locus YHR142W, strain chs7, active compounds read low",0.967
same,normalized growth,"locus YHR200W, strain rpn10, active compounds read low",1
same,normalized growth,"locus YIL066C, strain RNR3, active compounds read low",0.973
same,normalized growth,"locus YIL073C, strain SPO22, active compounds read low",0.923
same,normalized growth,"locus YIL125W, strain kgd1, active compounds read low",1.01
same,normalized growth,"locus YIR030C, strain dcg1, active compounds read low",0.997
same,normalized growth,"locus YJL092W, strain hpr5, active compounds read low",0.983
same,normalized growth,"locus YJL095W, strain BCK1 (second series), active compounds read low",0.981
same,normalized growth,"locus YJL095W, strain BCK1, active compounds read low",0.84 and 0.968
same,normalized growth,"locus YJL115W, strain asf1, active compounds read low",0.975
same,normalized growth,"locus YJL129C, strain trk1, active compounds read low",0.981
same,normalized growth,"locus YJL134W, strain LCB3, active compounds read low",1.01
same,normalized growth,"locus YJL154C, strain vps35, active compounds read low",0.962
same,normalized growth,"locus YJL164C, strain tpk1, active compounds read low",0.978
same,normalized growth,"locus YJL166W, strain qcr8, active compounds read low",0.978
same,normalized growth,"locus YJL168C, strain set2, active compounds read low",1.01
same,normalized growth,"locus YJL187C, strain SWE1 (second series), active compounds read low",0.97
same,normalized growth,"locus YJR043C, strain POL32, active compounds read low",0.995
same,normalized growth,"locus YJR066W, strain TOR1, active compounds read low",0.958
same,normalized growth,"locus YJR075W, strain HOC1, active compounds read low",0.956
same,normalized growth,"locus YKL009W, strain mrt4, active compounds read low",1.08
same,normalized growth,"locus YKL068W, active compounds read low",0.998
same,normalized growth,"locus YKL085W, strain MDH1 (second series), active compounds read low",1
same,normalized growth,"locus YKL085W, strain MDH1, active compounds read low",1
same,normalized growth,"locus YKL160W, strain elf1, active compounds read low",0.968
same,normalized growth,"locus YKL190W, strain CNB1, active compounds read low",1
same,normalized growth,"locus YKR001C, strain vps1, active compounds read low",0.98
same,normalized growth,"locus YKR026C, strain gcn3, active compounds read low",0.974
same,normalized growth,"locus YKR091W, strain srl3, active compounds read low",0.974
same,normalized growth,"locus YLL001W, strain dnm1, active compounds read low",0.978
same,normalized growth,"locus YLL026W, active compounds read low",0.971
same,normalized growth,"locus YLL041C, strain sdh2, active compounds read low",0.973
same,normalized growth,"locus YLR027C, strain aat2, active compounds read low",0.964
same,normalized growth,"locus YLR039C, strain RIC1, active compounds read low",0.853
same,normalized growth,"locus YLR058C, strain SHM2, active compounds read low",0.974
same,normalized growth,"locus YLR102C, strain apc9, active compounds read low",1.01
same,normalized growth,"locus YLR113W, strain HOG1, active compounds read low",0.911
same,normalized growth,"locus YLR221C, strain rsa3, active compounds read low",0.977
same,normalized growth,"locus YLR258W, strain gsy2, active compounds read low",0.957
same,normalized growth,"locus YLR262C, strain YPT6 (second series), active compounds read low",0.987
same,normalized growth,"locus YLR262C, strain YPT6, active compounds read low",0.848
same,normalized growth,"locus YLR268W, strain sec22, active compounds read low",1.03
same,normalized growth,"locus YLR320W, strain mms22, active compounds read low",0.981
same,normalized growth,"locus YLR330W, strain CHS5, active compounds read low",1
same,normalized growth,"locus YLR342W, strain FKS1 (second series), active compounds read low",1
same,normalized growth,"locus YLR342W, strain FKS1, active compounds read low",0.995
same,normalized growth,"locus YLR357W, strain rsc2, active compounds read low",0.989
same,normalized growth,"locus YLR370C, strain arc18, active compounds read low",0.976
same,normalized growth,"locus YLR371W, strain rom2, active compounds read low",1.01
same,normalized growth,"locus YLR384C, strain iki3, active compounds read low",0.977
same,normalized growth,"locus YLR418C, strain cdc73, active compounds read low",0.864
same,normalized growth,"locus YML016C, strain PPZ1, active compounds read low",1
same,normalized growth,"locus YML032C, strain rad52, active compounds read low",0.965
same,normalized growth,"locus YML120C, strain ndi1, active compounds read low",0.976
same,normalized growth,"locus YML124C, strain tub3, active compounds read low",0.999
same,normalized growth,"locus YMR058W, strain fet3, active compounds read low",0.968
same,normalized growth,"locus YMR078C, strain ctf18, active compounds read low",1.01
same,normalized growth,"locus YMR125W, strain sto1, active compounds read low",0.966
same,normalized growth,"locus YMR129W, active compounds read low",0.973
same,normalized growth,"locus YMR205C, strain PFK2, active compounds read low",0.933
same,normalized growth,"locus YMR223W, strain ubp8, active compounds read low",0.959
same,normalized growth,"locus YMR231W, strain pep5, active compounds read low",0.976
same,normalized growth,"locus YMR263W, strain SAP30, active compounds read low",0.983
same,normalized growth,"locus YMR307W, strain GAS1, active compounds read low",0.74
same,normalized growth,"locus YNL067W, strain RPL9B, active compounds read low",0.969
same,normalized growth,"locus YNL071W, strain lat1, active compounds read low",0.982
same,normalized growth,"locus YNL183C, strain NPR1, active compounds read low",0.961
same,normalized growth,"locus YNL209W, strain ssb2, active compounds read low",0.983
same,normalized growth,"locus YNL233W, strain BNI4, active compounds read low",0.933
same,normalized growth,"locus YNL248C, strain rpa49, active compounds read low",0.978
same,normalized growth,"locus YNL250W, strain rad50, active compounds read low",1.01
same,normalized growth,"locus YNL271C, strain bni1, active compounds read low",1.01
same,normalized growth,"locus YNL298W, strain CLA4, active compounds read low",1.03
same,normalized growth,"locus YNL307C, strain MCK1, active compounds read low",1.01
same,normalized growth,"locus YNL322C, strain KRE1 (second series), active compounds read low",0.952
same,normalized growth,"locus YNR049C, strain mso1, active compounds read low",0.995
same,normalized growth,"locus YNR052C, strain pop2, active compounds read low",0.986
same,normalized growth,"locus YOL012C, strain htz1",0.829
same,normalized growth,"locus YOL147C, strain pex11, active compounds read low",1
same,normalized growth,"locus YOR001W, strain rrp6, active compounds read low",0.996
same,normalized growth,"locus YOR061W, strain CKA2, active compounds read low",1
same,normalized growth,"locus YOR069W, strain VPS5, active compounds read low",1
same,normalized growth,"locus YOR070C, strain gyp1, active compounds read low",0.993
same,normalized growth,"locus YOR080W, strain dia2, active compounds read low",0.967
same,normalized growth,"locus YOR083W, strain WHI5, active compounds read low",0.979
same,normalized growth,"locus YOR106W, strain vam3, active compounds read low",0.979
same,normalized growth,"locus YOR136W, strain idh2, active compounds read low",1.02
same,normalized growth,"locus YOR144C, strain elg1, active compounds read low",1.01
same,normalized growth,"locus YOR184W, strain ser1, active compounds read low",0.846 (active)
same,normalized growth,"locus YOR231W, strain MKK1, active compounds read low",0.958
same,normalized growth,"locus YOR265W, strain rbl2, active compounds read low",0.999
same,normalized growth,"locus YOR270C, strain vph1, active compounds read low",0.897
same,normalized growth,"locus YOR290C, strain snf2, active compounds read low",0.947
same,normalized growth,"locus YOR316C, strain cot1, active compounds read low",1
same,normalized growth,"locus YPL051W, strain arl3, active compounds read low",0.976
same,normalized growth,"locus YPL055C, strain LGE1, active compounds read low",0.937
same,normalized growth,"locus YPL078C, strain atp4, active compounds read low",0.999
same,normalized growth,"locus YPL106C, strain sse1, active compounds read low",0.969
same,normalized growth,"locus YPL240C, strain hsp82, active compounds read low",0.982
same,normalized growth,"locus YPL256C, strain CLN2, active compounds read low",0.991
same,normalized growth,"locus YPR119W, strain clb2, active compounds read low",1.01
same,normalized growth,"locus YPR141C, strain kar3, active compounds read low",1
same,normalized growth,"locus YPR163C, strain tif3, active compounds read low",1.02
same,normalized growth,"locus YPR167C, strain met16, active compounds read low",0.98
same,normalized growth,"strain wtn01, active compounds read low",1.04
